Out of some 6,200 compounds screened, about 2,900 (47%) were called active. The set was probably picked from earlier hits. The list shows a part of the results. Values without a mark were called inactive. No stated cut-off is given here; in the data, active means inhibition above about 50%; inactive means the rest.
Test: Mycobacterium tuberculosis growth inhibition, primary screen (AID 1259343)
Conditions: inhibition: at 10 µM, hits give high values; outcome: 10 uM

SMILES	inhibition
COCC(=O)Nc1ccc(-c2cc(OC)cc(OC)c2)cc1	88.7% (active)
CCOc1ccc(-c2ccc(=O)n(Cc3cc(C)ccc3C)n2)cc1	-12.8%
Fc1ccccc1-n1cc(-c2ccnc(NC3CCC3)n2)cn1	20.1%
Cc1csc(SCc2cc(=O)c(OC(=O)c3ccc(C)c(C)c3)co2)n1	-15%
C=CCc1cc([N+](=O)[O-])ccc1O	101% (active)
CC(C)(C)c1ccc(S(=O)(=O)/C=C/C#N)cc1	102% (active)
O=C(CCc1nc2ccccc2o1)N1CC=C(c2ccccc2)CC1	29.9%
Cc1ccc(C)c(-n2nnnc2SCCCC(=O)c2cccs2)c1	-43%
Cc1ccc(-c2c(C)sc3nc(CN4CCN(Cc5ccccc5)CC4)[nH]c(=O)c23)cc1	96.5% (active)
CCCCSc1nsc(NC(C)=O)n1	71.7% (active)
Oc1c(N=Nc2ccc3c(c2)OCCO3)sc2ccccc12	38.8%
O=C(Nc1ccccc1N1CCCC1)c1cc(C2CC2)on1	36.3%
C=CCN=c1scc(-c2ccc(Cl)c(Cl)c2)n1N=Cc1cccnc1	68.1% (active)
Cc1nc2cc(NC(=O)CN(C)S(=O)(=O)c3ccc(F)cc3)ccc2o1	23.8%
Cc1ccc(-c2csc(C=Cc3c(C)noc3C)n2)cc1	43.6%
O=C(Cc1ccc(C(F)(F)F)cc1)Nc1ncccc1O	82.2% (active)

SMILES	inhibition
CCCc1cc(=O)[nH]c(-n2nc(C)cc2NC(=O)c2ccc3ccccc3c2)n1	102% (active)
COCc1ccc(CN2CCC(C(=O)Nc3cccc(-c4cccc(Cl)c4)c3)CC2)o1	62.3% (active)
Fc1ccc(F)c(NC(=S)NC2CCCCC2)c1	42%
COc1ccc(/C=N\NC(=O)c2ccncc2)c(C(=O)O)c1OC	42.2%
O=c1c(O)cccc2cc(O)c(O)c(O)c12	64.6% (active)
O=c1c(-c2ccc(O)cc2)coc2cc(O)cc(O)c12	50.5% (active)
CC(=O)N1N=C(c2ccco2)OC1C(=O)N[C@@H]1C[C@@H]2C[C@H](C1C)C2(C)C (stereo partly specified)	8.4%
O=C(Nc1nc(-c2ccco2)c(-c2ccco2)s1)c1cnccn1	-27.4%
O=C1c2ccccc2C(=O)c2oc(-c3cc([N+](=O)[O-])cc([N+](=O)[O-])c3)nc21	61.8% (active)
CC1CCN(Cc2ncc(-c3ccccc3)o2)C2CCCCC12 (stereo unspecified)	72.5% (active)
COc1cccc(OCCCOc2cccc(Cl)c2Cl)c1	61.9% (active)
O=c1ccc(-c2ccc(F)cc2)nn1Cc1cccc(C(F)(F)F)c1	35.1%
COc1ccc(C(C)Nc2ccc(C#N)cn2)cc1F (stereo unspecified)	94.3% (active)
CC(C)c1ccc(-c2csc3ncn(-n4cccc4)c(=O)c23)cc1	12.8%
O=C(Nc1cccc(-c2cccc(Cl)c2)c1)C1CCN(Cc2ccncc2)CC1	92.8% (active)

— PubChem BioAssay AID1259343 (VanderVen Lab, College of Veterinary Medicine, Cornell …, 2017)
